PubChem BioAssay
Values without a mark were called inactive. For part of these data: Measured potencies and affinities stand elsewhere. Calls of active or inactive are those of the source. Unless noted, no rule for the calls is given here.

What was measured:
[1] = antimalarial activity against Dd2 strain (AID 2302;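 active = growth inhibition above 50% at the single 2 µM test dose, taken to imply half-maximal potency below 2 µM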;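 also: 0% = DMSO untreated growth and 100% = chloroquine plus artemisinin killed control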); details: P. falciparum Dd2 in RBCs, LDH growth readout, 72 h; at 2 µM; active compounds read high
[2] = HepG2 cytotoxicity, primary screen, cytotoxicity control for P. falciparum antimalarial project, cell-based, ATP luminescence (AID 2303;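 active = inhibition above 50%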;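 also: 0% = DMSO wells and 100% = digitonin-killed cells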); details: HepG2 viability, 24-48 h, at 10 µM, active compounds read high
[3] = target: L-lactate dehydrogenase (Plasmodium falciparum (isolate CDC / Honduras)) (UniProt Q27743); assay: PfLDH activity inhibition – cell lysate, 3D7 strain, counter-screen for P. falciparum growth inhibition project (AID 2304);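 also: 0% = vehicle and 100% = reference inhibitor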; details: P. falciparum 3D7 crude extract, LDH APAD/NBT absorbance; at 2 µM; active compounds read high
Sequence of L-lactate dehydrogenase (Plasmodium falciparum (isolate CDC / Honduras)) (Q27743 whole entry, looked up): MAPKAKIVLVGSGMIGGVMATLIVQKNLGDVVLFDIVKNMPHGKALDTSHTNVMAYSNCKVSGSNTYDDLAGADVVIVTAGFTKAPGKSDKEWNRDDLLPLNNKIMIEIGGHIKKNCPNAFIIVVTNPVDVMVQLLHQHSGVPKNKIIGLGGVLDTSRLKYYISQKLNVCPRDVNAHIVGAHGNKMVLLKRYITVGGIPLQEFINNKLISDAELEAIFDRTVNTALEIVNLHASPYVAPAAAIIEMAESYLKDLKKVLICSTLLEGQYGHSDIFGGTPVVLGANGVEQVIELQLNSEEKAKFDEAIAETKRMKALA

[4] = inhibition of 3D7 malaria parasite growth – strain 3D7 (AID 2306);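 also: 0% = DMSO wells and 100% = chloroquine plus artemisinin control wells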; details: P. falciparum 3D7 erythrocytic growth, LDH absorbance, 72 h; at 2 µM; active compounds read high
[5] = target: Calcium-dependent protein kinase 1 (Plasmodium falciparum (isolate 3D7)) (UniProt P62344); assay: PfCDPK1 kinase inhibitors, biochemical, TCAMS library (AID 1159585; cut-off not given, nearly all actives have IC50 up to about 0.98 µM;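 also: inhibitors leave more ATP so luminescence rises with inhibition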); details: recombinant PfCDPK1, Kinase-Glo ATP depletion luminescence
Sequence of Calcium-dependent protein kinase 1 (Plasmodium falciparum (isolate 3D7)) (P62344 whole entry, looked up): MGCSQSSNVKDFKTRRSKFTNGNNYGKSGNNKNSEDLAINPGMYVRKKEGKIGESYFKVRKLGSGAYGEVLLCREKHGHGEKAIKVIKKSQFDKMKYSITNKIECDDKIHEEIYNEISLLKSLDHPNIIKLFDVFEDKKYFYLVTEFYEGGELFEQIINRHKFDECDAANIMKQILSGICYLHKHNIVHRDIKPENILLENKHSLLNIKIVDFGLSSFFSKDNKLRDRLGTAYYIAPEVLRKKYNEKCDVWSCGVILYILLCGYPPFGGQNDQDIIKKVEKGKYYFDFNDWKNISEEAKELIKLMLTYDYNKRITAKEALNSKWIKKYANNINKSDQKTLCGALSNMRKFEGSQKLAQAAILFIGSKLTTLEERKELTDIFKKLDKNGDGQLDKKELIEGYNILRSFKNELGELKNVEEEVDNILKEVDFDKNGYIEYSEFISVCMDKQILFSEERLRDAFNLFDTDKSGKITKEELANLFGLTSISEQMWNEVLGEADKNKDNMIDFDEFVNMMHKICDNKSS

[6] = target: Plasmodium falciparum protein kinase 6 (PK6, PF3D7_1337100) (UniProt Q8IDW1); assay: PfPK6 kinase inhibitors, biochemical, TCAMS library (AID 1159586); details: recombinant PfPK6, Kinase-Glo ATP depletion luminescence
Sequence of Plasmodium falciparum protein kinase 6 (PK6, PF3D7_1337100) (Q8IDW1 1-305): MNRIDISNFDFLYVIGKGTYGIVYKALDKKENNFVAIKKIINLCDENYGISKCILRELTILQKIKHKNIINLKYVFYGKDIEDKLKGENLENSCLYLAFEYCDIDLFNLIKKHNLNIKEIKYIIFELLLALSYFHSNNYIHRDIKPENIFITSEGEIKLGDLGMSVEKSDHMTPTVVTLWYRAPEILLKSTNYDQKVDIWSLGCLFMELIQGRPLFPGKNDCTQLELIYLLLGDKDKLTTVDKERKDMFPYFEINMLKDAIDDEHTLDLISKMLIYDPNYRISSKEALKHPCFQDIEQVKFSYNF

[7] = target: Protein kinase 7 (PK7), Plasmodium falciparum 3D7 (PF3D7_0213400) (UniProt Q7YTF7); assay: inhibition of Plasmodium PK7 catalytic activity – biochemical, TCAMS antimalarial set, Kinase-Glo luminescence (AID 1159587); details: recombinant PfPK7, Kinase-Glo ATP depletion luminescence
Sequence of Protein kinase 7 (PK7), Plasmodium falciparum 3D7 (PF3D7_0213400) (Q7YTF7 1-343): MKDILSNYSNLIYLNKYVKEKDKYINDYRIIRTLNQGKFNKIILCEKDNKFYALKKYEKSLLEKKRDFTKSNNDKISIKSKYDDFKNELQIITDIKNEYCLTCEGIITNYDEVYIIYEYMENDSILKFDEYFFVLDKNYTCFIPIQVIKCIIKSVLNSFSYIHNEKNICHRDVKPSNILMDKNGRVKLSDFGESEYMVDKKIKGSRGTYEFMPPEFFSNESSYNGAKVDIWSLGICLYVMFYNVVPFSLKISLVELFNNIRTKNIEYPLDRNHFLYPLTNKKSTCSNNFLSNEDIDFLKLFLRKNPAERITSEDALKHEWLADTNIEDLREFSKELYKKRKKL

[8] = target: Calcium-dependent protein kinase 4 (Plasmodium falciparum (isolate 3D7)) (UniProt Q8IBS5); assay: PfCDPK4 kinase inhibitors, biochemical, TCAMS library (AID 1159588; cut-off not given, nearly all actives have IC50 up to about 0.91 µM); details: recombinant PfCDPK4, Kinase-Glo ATP depletion luminescence
Sequence of Calcium-dependent protein kinase 4 (Plasmodium falciparum (isolate 3D7)) (Q8IBS5 whole entry, looked up): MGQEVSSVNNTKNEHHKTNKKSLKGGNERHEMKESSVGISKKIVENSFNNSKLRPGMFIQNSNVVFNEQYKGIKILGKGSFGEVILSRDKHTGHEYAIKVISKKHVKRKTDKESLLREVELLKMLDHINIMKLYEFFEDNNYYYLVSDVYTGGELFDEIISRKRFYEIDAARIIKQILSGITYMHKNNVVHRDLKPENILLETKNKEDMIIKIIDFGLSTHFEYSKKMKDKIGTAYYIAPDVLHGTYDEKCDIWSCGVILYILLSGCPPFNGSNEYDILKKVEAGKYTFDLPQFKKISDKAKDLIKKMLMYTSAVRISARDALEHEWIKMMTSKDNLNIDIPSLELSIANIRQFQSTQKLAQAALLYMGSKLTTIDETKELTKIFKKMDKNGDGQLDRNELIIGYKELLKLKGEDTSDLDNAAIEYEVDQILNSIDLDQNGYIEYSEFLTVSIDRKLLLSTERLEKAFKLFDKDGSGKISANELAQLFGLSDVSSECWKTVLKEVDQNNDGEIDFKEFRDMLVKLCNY

Row | SMILES | growth inhibition [1] | inhibition [2] | inhibition [3] [%] | growth inhibition [4] | outcome [5] | outcome [6] | outcome [7] | outcome [8]
1 | CC(C)COc1ccc(Cl)cc1Cc1ccc(-c2nc3ccc(CCN(C)C)cc3[nH]2)o1 | 7% | 10% | 3 | 92% (active) | inactive | inactive | inactive | inactive
2 | COc1cc(-c2ccccc2)ccc1C(=O)Nc1ccc2c(c1)N(C)CCC2 | 75% (active) | 15% | -4 | 85% (active) | inactive | inactive | inactive | inactive
3 | Cc1nnsc1C(=O)Nc1ccc(-c2ccc(-c3nc4ccccc4[nH]3)s2)cc1 | 38% | 49% | 4 | 92% (active) | inactive | inactive | inactive | inactive
4 | COc1ccc2nc(C)cc(NC3Cc4ccccc4C3)c2c1 | 13% | 20% | 5 | 98% (active) | inactive | inactive | inactive | inactive
5 | Cc1ccc2c(NN=CC=Cc3ccccc3)cc(C)nc2c1 | 13% | 3% | 6 | 92% (active) | inactive | inactive | inactive | inactive
6 | COc1cc(C(=O)Nc2nc3ccccc3[nH]2)ccc1OCC(=O)Nc1cccc(C(F)(F)F)c1 | 33% | 33% | -8 | 100% (active) | inactive | inactive | inactive | inactive
7 | COc1cc(NC(=O)N2CCOC(CCN3CCC4(CCc5ccccc54)CC3)(c3ccc(Cl)c(Cl)c3)C2)cc(OC)c1OC (stereo not drawn) | 67% (active) | 17% | -4 | 94% (active) | inactive | inactive | inactive | inactive
8 | Cc1nc(-c2ccc(-c3ccc(C(=O)Nc4ccc(I)c(OCCN5CCCC5)c4)cc3)c(C)c2)no1 | 35% | 96% (active) | -1 | 95% (active) | inactive | inactive | inactive | inactive
9 | CCCCCCCN1CC[C@H](NC(=O)Nc2ccnc3ccc(OC)cc23)[C@H](CO)C1 | 69% (active) | 23% | -3 | 94% (active) | inactive | inactive | inactive | inactive
10 | O=C(CCc1cnc[nH]1)Nc1cccc(-c2ccc(-c3nc4ccccc4[nH]3)s2)c1 | 37% | 11% | 0 | 92% (active) | inactive | inactive | inactive | inactive
11 | Cc1cc(NCC2CCN(CC3CCCCC3)C2)nc(Nc2ccc(Cl)cc2)n1 (stereo not drawn) | 74% (active) | 2% | -3 | 101% (active) | inactive | inactive | inactive | inactive
12 | CCC(CC)(Cc1ccccc1)NC(=O)[C@H](CC(C)C)Nc1ccc(C#N)c2ccccc12 | 73% (active) | 57% (active) | -1 | 90% (active) | inactive | inactive | inactive | inactive
13 | Cc1ccc2[nH]c3c(c2c1)CC(C(=O)NCCC(C)C)NC31CCN(Cc2ccccc2)CC1 (stereo not drawn) | 50% (active) | 15% | 6 | 95% (active) | inactive | inactive | inactive | inactive
14 | COc1ccc(CNC2CCN(C)CC2)cc1-c1ccc(S(=O)(=O)NCCc2ccccn2)c(F)c1 | 55% (active) | 3% | 1 | 101% (active) | inactive | inactive | inactive | inactive
15 | COc1ccc2cc(C(c3nnnn3CC3CCCO3)N3CCc4ccccc43)c(=O)[nH]c2c1 (stereo not drawn) | 3% | -3% | -1 | 94% (active) | inactive | inactive | inactive | inactive
16 | COC(=O)CCCCOc1c(OC)cc(Cc2cnc(N)nc2N)cc1OC | -2% | -2% | -2 | 93% (active) | inactive | inactive | inactive | inactive
17 | O=[N+]([O-])c1cccc(Nc2nccc(-c3cnn4ncccc34)n2)c1 | 74% (active) | 33% | -1 | 87% (active) | inactive | inactive | inactive | inactive
18 | COc1ccc(C2CCN(CCCCNC(=O)c3ccc(NC(=O)c4ccc(Cl)cc4)cc3)C2)c(OC)c1 (stereo not drawn) | -1% | 18% | 2 | 84% (active) | inactive | inactive | inactive | inactive
19 | CCNC(=O)Nc1ccc(N(C)c2ccnc(NC3CC3)n2)cc1 | 80% (active) | 21% | -5 | 100% (active) | inactive | inactive | inactive | inactive
20 | O=S(=O)(c1ccccc1C(F)(F)F)C1C[C@H]2CC[C@@H](C1)N2S(=O)(=O)c1ccc(Cl)c(C(F)(F)F)c1 (stereo partly drawn) | 99% (active) | 4% | -3 | 97% (active) | inactive | inactive | inactive | inactive
21 | Cc1cc(Nc2ccc(Cl)cc2)n2nc(C(F)(F)F)nc2n1 | 95% (active) | 5% | -1 | 97% (active) | inactive | inactive | inactive | inactive
